Bioassay records as filed in PubChem.
Shown is part of a subset that was picked to be rich in hits.
Cycloheximide cs = Cycloheximide Counterscreen for Small Molecule Inhibitors of Shiga Toxin. max response, %. actives 12% (n = 300,000). cell reporter, cycloheximide protein synthesis inhibition counterscreen; in the data active means max response mostly above about 13%, no sharp cut-off; inactive means mostly below about 14%; further: read at 38.3 µM for the half of the compounds with a filed dose; 0% is about no effect
AmpC detergent = qHTS Inhibitors of AmpC Beta-Lactamase (assay with detergent). P00811. AmpC hydrolysis of nitrocefin, absorbance 480 nm, 0.01% Triton. actives 0.041% (n = 370,000). Potency, µM (series often up to 114 µM), for inactives: at the top dose activity change, negative = inhibition, usual class: inhibitors. AID 485294, 2010;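 further: potency means the concentration at half of the fitted maximal effect; 0% = no-compound wells and -100% = no-enzyme wells; nearly all actives have a fitted effect of over 25% in size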
Target sequence (P00811 whole entry, looked up): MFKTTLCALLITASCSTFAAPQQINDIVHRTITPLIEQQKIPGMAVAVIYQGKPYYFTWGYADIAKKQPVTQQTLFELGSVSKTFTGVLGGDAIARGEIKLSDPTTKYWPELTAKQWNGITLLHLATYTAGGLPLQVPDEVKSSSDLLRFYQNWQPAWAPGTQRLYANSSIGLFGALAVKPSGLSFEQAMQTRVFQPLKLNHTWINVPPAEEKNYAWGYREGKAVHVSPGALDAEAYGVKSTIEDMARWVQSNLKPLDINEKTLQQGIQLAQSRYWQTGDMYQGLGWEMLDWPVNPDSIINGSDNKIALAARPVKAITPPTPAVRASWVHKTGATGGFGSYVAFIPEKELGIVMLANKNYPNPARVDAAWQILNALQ
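20 mM phosphate pH 7.0 + 0.01% (detergent screen) or 0.0001% Triton X-100; 5.3 nM AmpC reagent; cpd preinc 15 min RT; nitrocefin (800 uM stock) to start; A480 q20 s × 4 min; Activity was normalised to no-enzyme and no-compound control wells.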
NS1 function inh = qHTS Assay for Inhibitors of Influenza NS1 Protein Function; Potency, µM (doses to about 46.1 µM), for inactives: at the highest dose activity, positive = more growth; actives 0.4% (n = 270,000); AID 2326, 2010; calls by dose curve; further: potency means the concentration at half of the fitted maximal effect; actives are rising curves; nearly all actives have a fitted effect of over 50% in size
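OD600 was taken as the measure of yeast growth restored by compound in an NS1-expressing S. cerevisiae strain. Cells had been washed out of glucose medium and diluted 1:100 into galactose -URA medium, pH 6.0.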
AmpC inh no detg = qHTS Inhibitors of AmpC Beta-Lactamase (assay without detergent); P00811; AmpC nitrocefin hydrolysis, absorbance 480 nm, 0.0001% Triton; Potency, µM (highest dose often 57.1 µM), for the others: at the top dose activity change, negative = inhibition, most hits filed as inhibitors; actives 0.52% (n = 330,000); AID 485341, 2010;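 further: potency means the concentration at half of the fitted maximal effect; plate controls were no compound for no effect and no enzyme for full effect; nearly all actives have a fitted effect of over 20% in size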
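AmpC (5.3 nM in the dispensed reagent) in 20 mM phosphate pH 7.0 with 0.01% (detergent screen) or 0.0001% Triton X-100 was preincubated with compounds for 15 min at room temperature. Nitrocefin was then added from an 800 uM solution, and hydrolysis was followed at 480 nm.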
Shiga inhibitor = A qHTS for Small Molecule Inhibitors of Shiga Toxin. Vero cells, Shiga toxin protein synthesis inhibition reporter. inhibition, % at 38.7 µM. actives 9.2% (n = 290,000); in the data active means inhibition mostly above about 28%, no sharp cut-off; inactive means mostly below about 43%; further: 0% is about no effect
* = called active by the depositor; ? = inconclusive; / = not tested or not shown; + = active, no number; [ ] = remark or other dose. Unless noted, the call rests on the fitted dose curve; in most records, active means well fitted curve in the direction sought with a large enough effect; inconclusive means small, poorly fitted or top-dose-only effect, or another doubt; inactive means no such curve, though single readings can be large; an effect the other way counts as inactive or inconclusive.

SMILES | Cycloheximide cs | AmpC detergent | NS1 function inh | AmpC inh no detg | Shiga inhibitor
O=C(Nc1nc2ccc(F)cc2s1)c1cccs1 | 50* | 3% | / | -31% | 126*
Cc1ccc(N2CC3=C(C2=O)C(c2ccc(Br)cc2)NC(=O)N3C)cc1 (stereo not drawn) | / | -1% | / | / | /
O=C(N/N=C/C(Cl)=C\c1ccccc1)c1ccco1 | 48* | -5% | -60% | -40% | 113*
CC(=O)c1c(C)[nH]c(C(=O)OCCOc2ccccc2)c1C | 23 | -2% | / | -25%[11.4 µM] | 47*
COc1cccc2c1C(=O)O/C2=C/c1ccc2c(c1)OCO2 | 43* | -11% | -16% | -20% | 71*
Cc1cc(C)cc(NC(=O)C(=O)NCC(c2cccnc2)N2CCN(c3ccccc3)CC2)c1 (stereo not drawn) | / | 18% | / | / | /
Cn1c(=O)n(CCc2ccccc2)c(=O)c2c1nc1n2CCN1c1ccc(Cl)cc1 | / | 20% | / | / | /
CSc1nnc2c3cc(C)ccc3n(Cc3ccccc3)c2n1 | 1 | ? | 2% | -15% | 16
O=C(Nc1ccc(-c2noc(COc3ccccc3Cl)n2)cc1)c1ccco1 | 41* | -10% | -15% | -37% | +
O=[N+]([O-])c1nn(-c2ccccc2)n(O)c1=NCc1ccc2c(c1)OCO2 | 30* | -14% | -6% | -21% | 54*
Cn1c(CNC2CCCCC2)nc2ccccc21 | 10 | 4% | 1% | -10% | -3
COc1ccc(C(=O)Nc2ccc(F)cc2F)cc1OC | 13 | -2% | -3% | -22% | -13
Cc1cc(C(F)(F)F)c(C#N)c(SCC(=O)Nc2nc3ccccc3s2)n1 | 112* | 9% | 13% | -2% | 163*
CCc1cccc(NC(=O)CCN2C(=O)c3ccccc3Sc3ncccc32)c1 | / | -2% | / | / | /
O=C(CN1CCCCCC1)N/N=C/c1cccc(Cl)c1Cl | 24* | -12% | 12% | -34% | 105*
CCc1ccc(-c2cc3c(=O)n(CC(=O)NCCCN4CCN(C)CC4)ncn3n2)cc1 | 24* | -3% | -14% | 76% | 36*
Cc1ccc(-c2ccc(C(=O)O)o2)cc1Cl | 16* | -10% | -53% | -16% | 38
C/C(N)=C(/C#N)C(=O)CSc1nnc(Nc2ccccc2)s1 | 42* | -5% | / | -26% | 139*
Nc1ccc(O)cc1C(=O)OCC(=O)C12CC3CC(CC(C3)C1)C2 | 20 | 7% | 2% | 13µM* | 42
COC(=O)c1sc(NC(=S)NC(=O)c2cccc(C)c2)nc1C | 7 | -17% | 18% | -14% | 21
COC(=O)c1ccccc1NC(=S)NC(=O)COc1ccccc1Cl | -3 | 3% | -6% | -6% | -7
C/C(N)=C(/C#N)C(=O)CSc1nnnn1-c1ccc(C)cc1 | 36* | -7% | -7% | -33% | 50
COc1cc(/C=N/NC(=O)c2cccc([N+](=O)[O-])c2)ccc1OCc1ccc(C)cc1 | 22* | -11% | 5% | -11% | 62*
CCOc1ccc2nc(NC(=O)CN3CCN(C)CC3)sc2c1 | 27* | 1% | 2% | -9% | 50
CC(C)(C)NC(=O)N1CCN(c2nc3ccc(Cl)cc3s2)CC1 | 15 | 1% | -6% | 84% | 42*
SMILES | Cycloheximide cs | AmpC detergent | NS1 function inh | AmpC inh no detg | Shiga inhibitor
Cc1ccc(NC(=O)CSc2nc(-c3cccs3)nc3cc(=O)[nH]n23)cc1 | / | 0% | / | / | /
COc1ccccc1Nc1nnc(SCC(=O)NC(=O)Nc2ccc3c(c2)OCCO3)s1 | 14 | 2% | 27% | -18% | 29
COc1ccccc1Nc1nc(N)nc(CSC(=S)N2CCCCC2C)n1 (stereo not drawn) | 43* | -1% | -7% | -14% | 43*
O=C1OC(c2ccccc2)=N/C1=C\C=C\c1ccccc1[N+](=O)[O-] | -1 | ? | 5% | -29% | -3
CC(C)c1nc2cc(C(=O)N3CCNC(=O)C3c3cccc(F)c3)ccc2o1 (stereo not drawn) | 12* | -2% | -16% | 32% | 54
CC(C)(C)[C@@H]1CCC(=O)N(CC[C@H](Sc2ccccc2)c2ccccc2)CC1 | 1 | ? | -89% | 27% | 6
COc1ccc(NC(=O)Nc2ccc(F)cc2F)cc1 | 38* | -5% | / | -2% | 68*
c1ccc(Oc2cc(-c3ccccc3)ncn2)cc1 | 59* | -5% | -22% | 4% | 127*
CCOC(=O)[C@H]1[C@H]2COc3cc(OC)ccc3[C@@H]2N2C(=O)CN(C)C(=O)[C@@]12C | / | / | / | 17% | /
O=C(c1ccc2nccnc2c1)N1CCN(c2ccccc2)CC1 | 2 | 2% | 6% | 4% | -4
Cn1cc(/C=N\NC(=O)c2cccs2)c2ccccc21 | 49* | 4% | / | -19% | 63*
N#Cc1ccc(Cl)cc1NC(=O)COC(=O)c1ccc2c(c1)OCCO2 | 8 | 2% | -2% | -34% | 15
Cc1cccc(C)c1OCC(=O)NCC1(N(C)C)CCCCC1 | / | -4% | / | / | /
Cc1[nH]n(-c2ccccc2)c(=O)c1/C=N/NC(=O)c1cccc(F)c1 | 43* | 6% | -62% | -20% | 66*
CC(C)(C)c1ccc(S(=O)(=O)c2cn(CC(=O)Nc3ccccc3)c3ccccc3c2=O)cc1 | / | 7% | / | / | /
Oc1ccccc1-c1cc(-c2ccccc2Cl)[nH]n1 | 25* | -2% | -104% | / | 101*
OC(C#CCN1CCOCC1)c1cccs1 (stereo not drawn) | 37* | 10% | 5% | 2% | -6
Cc1ccc(CNc2ccc3c(c2)ncn3C)cc1 | 46* | 1% | -5% | -3% | 81*
CC/C(=N\NC(=O)c1ccc(Br)cc1)c1ccccc1 | 20 | 3% | 4% | -19% | 15
O=C(Nc1ccccc1)C1COc2ccccc2O1 (stereo not drawn) | 22* | 4% | 5% | 2% | 57*
Cn1c(SCC(=O)c2ccccc2)ncc(C(=O)Nc2ccccc2)c1=O | / | 2% | / | -22% | /
NC(=O)N/N=C/c1cn(-c2ccccc2)nc1-c1cccs1 | 36* | 0% | / | -6% | 51*
COC(=O)CSc1nnc(SCc2ccc(Cl)cc2)s1 | 5 | 3% | 2% | -16% | 40
c1cncc(Nc2nc(-c3cccnc3)cs2)c1 | 12 | -5% | -53% | -15% | 21
CC(OC(=O)/C=C/c1cccs1)C(=O)NC1CCCCC1C (stereo not drawn) | 10 | -1% | 23% | -20% | -25
SMILES | Cycloheximide cs | AmpC detergent | NS1 function inh | AmpC inh no detg | Shiga inhibitor
CCCn1c(C(O)c2cccc(OC)c2)nc2ccccc21 (stereo not drawn) | -3 | -16% | 10% | -9% | -3
Cc1cc(C)n(C(C)CC(=O)Nc2ccc(Cl)cc2C)n1 (stereo not drawn) | / | -6% | / | / | /
CCc1ccc(Nc2nc(C)cc(C)n2)cc1 | 53* | 1% | -18% | -1% | 52*
CCc1ccc([C@@H]2CC=C(C(=O)O)[C@H](c3cccc(Cl)c3)N2S(=O)(=O)c2ccc(C)cc2)cc1 | / | 1% | / | -7% | /
Cc1ccc(C(=O)NC(C)(COc2nonc2C)COc2nonc2C)cc1 | -2 | -8% | -5% | -18% | -23
CCCOc1ccc(CSc2nc3ccccc3[nH]2)cc1 | 49* | -8% | -34% | -45% | 84*
